Compound activity as filed in PubChem BioAssay.
Shown are actives, neighbours in structure and some others; about 1.9% of the full set was active somewhere.
Abeta yeast res – qHTS for compounds that reverse cellular toxicity of Amyloid beta (A-beta) peptide in yeast: Primary Screen. yeast expressing A-beta42, growth rescue, OD600, 48 h; response scale: 0% DMSO, 100% iron-clioquinol control. Potency, µM (series often up to 46.1 µM), hits mostly activators. 410,000 compounds, 0.063% hits; further: potency means the concentration at half of the fitted maximal effect; nearly all actives have a fitted effect of over 55% in size
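Yeast growth medium received pinned compounds, then yeast cells expressing toxic A-beta were added; plates incubated at 30 C for 48 hr. Growth read as absorbance at 600 nm, normalized to DMSO and equimolar FeCl3 plus clioquinol controls.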
LDHA block – qHTS assay for inhibitors of human lactate dehydrogenase; purified LDHA, NADH/diaphorase-resazurin fluorescence; stronger effect = lower value; activity change, % (values are at about 110 or 230 µM); 480,000 compounds, 0.15% hits; in the data active means activity change below about -30%; inconclusive means mostly about -25% to -30%;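 further: plate controls were DMSO wells for no effect and wells without enzyme for full effect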
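Remaining NADH was detected by diaphorase (0.133 mg/mL) converting 37 µM resazurin to fluorescent resorufin, read at 0 and 20 minutes. The preceding 5-minute room-temperature reaction used 2 nM LDHA, 0.2 mM sodium pyruvate and 0.06 mM NADH at pH 7.4.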
PTHR1 ag – qHTS for PTHR1 Agonists: Primary Screen; Parathyroid hormone/parathyroid hormone-related peptide receptor (Homo sapiens), Q03431; 410,000 compounds, 0.075% hits; HEK293 GP2 PTHR1 cells, GloSensor cAMP luminescence, 1 h; Potency, µM (series often up to 115 µM), for inactives: at the top dose activation, usual class: activators; AID 743266, 2014; further: potency means the concentration at half of the fitted maximal effect; nearly all actives have a fitted effect of over 55% in size
Target sequence (Q03431 whole entry, looked up): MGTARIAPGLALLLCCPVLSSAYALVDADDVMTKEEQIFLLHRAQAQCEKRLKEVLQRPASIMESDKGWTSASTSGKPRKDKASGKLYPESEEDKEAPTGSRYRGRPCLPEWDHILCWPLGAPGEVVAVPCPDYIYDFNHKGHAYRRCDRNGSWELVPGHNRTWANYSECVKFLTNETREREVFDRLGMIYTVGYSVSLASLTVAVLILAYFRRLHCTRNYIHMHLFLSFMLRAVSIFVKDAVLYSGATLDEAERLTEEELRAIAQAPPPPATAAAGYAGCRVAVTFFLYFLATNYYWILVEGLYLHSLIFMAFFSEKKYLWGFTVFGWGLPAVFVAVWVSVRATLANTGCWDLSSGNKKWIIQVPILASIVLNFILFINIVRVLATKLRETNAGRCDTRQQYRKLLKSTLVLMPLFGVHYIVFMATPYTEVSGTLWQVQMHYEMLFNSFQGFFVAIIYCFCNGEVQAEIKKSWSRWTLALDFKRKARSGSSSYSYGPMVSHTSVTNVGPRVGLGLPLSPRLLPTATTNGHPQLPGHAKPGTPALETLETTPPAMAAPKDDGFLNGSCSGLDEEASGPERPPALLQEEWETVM
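HEK-293-derived GP2 cells expressing PTHR1 and a GloSensor cAMP reporter, 3,000/well, plated overnight, given luciferin plus IBMX (each 0.5 mM as added) for 1 h at 37 °C, then compound for 1 h at 37 °C. Luminescence was read after 15 min at room temperature.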
FUS suppressor – qHTS for Suppressors of FUS Proteinopathy: Primary screen using FUS-linked yeast assay; 390,000 compounds, 0.24% hits; Potency, µM (highest dose often 76.6 µM), most hits filed as activators; S. cerevisiae FUS-expressing, growth rescue, OD600, 24 h; AID 1347120, 2019;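 further: potency means the concentration at half of the fitted maximal effect; plate controls were DMSO vehicle for no effect and reference control for full effect; nearly all actives have a fitted effect of over 55% in size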
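Absorbance at 600 nm, taken 24hr after compound addition, measured rescue of FUS-yeast growth at 30C. Induction used 2% galactose with seeding at OD 0.005. Controls: CP55940 from 92uM final, DMSO only.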
TDP43 rescue – qHTS of TDP-43 Inhibitors. 410,000 compounds, 1.8% hits. Potency, µM (series often up to 46.1 µM), without a hit: at the top dose growth rescue (activation), actives largely listed as activators. AID 652104, 2013. TDP-43 expressing yeast growth rescue, BacTiter-Glo, 24 h; further: potency means the concentration at half of the fitted maximal effect; % of control where 0% means no effect; nearly all actives have a fitted effect of over 50% in size
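Cell-based yeast growth screen: TDP-43 expression induced in galactose, inoculum OD600=0.02 after raffinose pregrowth to mid-log. Read-out BacTiter-Glo luminescence at 24 hr, 30 deg C; inhibition of toxicity seen as signal increase.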
aSyn rescue – qHTS of alpha-syn Inhibitors; Yeast expressing alpha-synuclein, growth rescue, BacTiter-Glo, 24 h; Potency, µM (titrated, usually from 46.1 µM), without a hit: at the highest dose growth rescue (activation), most hits filed as activators; 370,000 compounds, 0.14% hits; further: potency means the concentration at half of the fitted maximal effect; % of control where 0% means no effect; nearly all actives have a fitted effect of over 65% in size
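Readout is rescue of growth in alpha-synuclein-expressing yeast, so inhibitors of toxicity appear as activators. Growth after 24 hr at 30 deg C in galactose medium is quantified by luminescence.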
Numbers without * were called inactive; [ ] = dose if it differs, or a comment. Unless noted, the call rests on the fitted dose curve; in most records, active means well fitted curve in the direction sought with a large enough effect; inconclusive means small, poorly fitted or top-dose-only effect, or another doubt; inactive means no such curve, though single readings can be large; an effect the other way counts as inactive or inconclusive.

Cc1cc(C)nc(/N=c2/ssnc2Cl)c1 was read as Abeta yeast res inactive, LDHA block -5.4, PTHR1 ag -6.2%, TDP43 rescue 2.82µM* and aSyn rescue -65.3%.
`Cc1cccc(C(=O)N2CCN(c3oc(-c4cccs4)nc3C#N)CC2)c1` gave LDHA block -4.0.
Cc1nc2ccccc2n1C(=O)c1ccccc1[N+](=O)[O-] was read as Abeta yeast res inactive, LDHA block -0.6, PTHR1 ag -52.2%, TDP43 rescue 20µM* and aSyn rescue -0.9%.
CC[C@@]12C(=O)N(c3cccc(F)c3)C(=O)N1[C@H](c1cccc(C)c1)[C@@H]1C(=O)N(Cc3ccccc3)C(=O)[C@@H]12 was read as Abeta yeast res inactive, LDHA block -1.0, PTHR1 ag -22.6%, FUS suppressor 31.6µM*, TDP43 rescue -1.2% and aSyn rescue 1.7%.
Cc1noc(C)c1COc1ccccc1C(=O)N1CCN(c2cccc(Cl)c2)CC1 was read as Abeta yeast res inactive, LDHA block 0.5, PTHR1 ag inactive, FUS suppressor inactive, TDP43 rescue 24.7% and aSyn rescue 19.1%.
CCOc1ccc(CCNC(=O)c2nc(-c3cccc(F)c3)n3c2CCCCC3)cc1OCC was read as Abeta yeast res inactive, LDHA block 10.2, PTHR1 ag -23.8%, FUS suppressor inconclusive and TDP43 rescue 17.8µM*.
For CCc1cc2c(SC(C)C(=O)NC3CCCC3)ncnc2s1 (stereo not given) the results were Abeta yeast res inactive, LDHA block -5.4, PTHR1 ag inactive, FUS suppressor inactive, TDP43 rescue 35.5µM* and aSyn rescue 12.0%.
`COc1ccccc1-c1c(C#N)c(N)nc2c1CCc1ccccc1-2` gave Abeta yeast res inactive, LDHA block 13.1, PTHR1 ag -15.8%, FUS suppressor inconclusive, TDP43 rescue 20µM* and aSyn rescue 16.6%.
`COc1ccc(-c2ccc(=O)n(Cc3c(F)cccc3Cl)n2)cc1` gave Abeta yeast res inactive, LDHA block -3.7, PTHR1 ag -45.5%, FUS suppressor inactive, TDP43 rescue inconclusive and aSyn rescue 2.1%.
Cc1ccc(-c2cc(C(=O)Nc3cc(C)n(C)n3)c3ccccc3n2)cc1 was read as LDHA block -2.0.
For CC(C)C(=O)N(c1ccc2oc(=O)sc2c1)S(=O)(=O)c1cccs1 the results were Abeta yeast res inactive, LDHA block 0.8, PTHR1 ag -9.5%, FUS suppressor inactive, TDP43 rescue 8.0% and aSyn rescue 6.2%.
Screening CCOc1ccccc1NC(=O)C(=O)c1c[nH]c2c(CC)cccc12 returned LDHA block -36.2*.
`CC(C)OC(=O)NCCOC(=O)Nc1cccc(Cl)c1` gave Abeta yeast res inactive, LDHA block 3.9, PTHR1 ag -6.1%, FUS suppressor inactive, TDP43 rescue inconclusive and aSyn rescue -22.5%.
`CCCN(CC(=O)Nc1cccc(Br)c1)CC(=O)Nc1ccc(F)c(F)c1F` gave Abeta yeast res inactive, LDHA block -2.9, PTHR1 ag -3.6%, FUS suppressor inactive, TDP43 rescue 14.1µM* and aSyn rescue inconclusive.
For O=C(c1sc2cc(F)ccc2c1Cl)N1CCN(c2ccccc2)CC1 the results were Abeta yeast res inactive, LDHA block -3.0, PTHR1 ag -39.1%, FUS suppressor inactive, TDP43 rescue 17.8µM* and aSyn rescue 0.3%.
For Cc1cccc(CNC(=O)C2CCN(S(=O)(=O)c3ccc4c(c3)CCCN4C(=O)C3CCC3)CC2)c1 the results were Abeta yeast res inactive, LDHA block -2.1, PTHR1 ag -53.5%, FUS suppressor 28.2µM* and TDP43 rescue 3.4%.
For COc1ccc(CNC(=O)c2cc(C3CC3)nc3c2cnn3C(C)C)cc1OC the results were Abeta yeast res inactive, LDHA block -7.6, PTHR1 ag -20.5%, FUS suppressor inactive, TDP43 rescue 12.2% and aSyn rescue -0.7%.
For COc1c(C)cc(Br)cc1C(=O)Nc1cccc(-c2nc3ncccc3o2)c1 the results were Abeta yeast res inactive, LDHA block -9.5, PTHR1 ag inactive, FUS suppressor inactive, TDP43 rescue 12.6µM* and aSyn rescue 0.9%.
Screening Cc1ccccc1OCc1nc(-c2cccnc2)no1 returned Abeta yeast res inactive, LDHA block -7.6, PTHR1 ag -9.4%, FUS suppressor inactive, TDP43 rescue 11.2µM* and aSyn rescue 11.4%.
For Brc1cccc(-c2noc(CCc3nc4ccccc4[nH]3)n2)c1 the results were LDHA block 5.8.
Screening Cc1noc(C)c1COc1ccc(C(=O)N2CCN(c3cccc(Cl)c3)CC2)cc1 returned Abeta yeast res inactive, LDHA block -3.0, PTHR1 ag -36.7%, FUS suppressor inactive, TDP43 rescue 22.4µM* and aSyn rescue 10.3%.
`CCOC(=O)c1ccc(NC(=O)CC2SC(c3cc4ccccc4oc3=O)=NC2=O)cc1` (stereo not given) gave LDHA block -30.6*.
For Cn1ccc2c(-c3ccc(C(F)(F)F)cc3)cc3c(c21)C1CCC3O1 (stereo not given) the results were Abeta yeast res inconclusive, LDHA block -3.0, PTHR1 ag -13.6%, FUS suppressor inactive, TDP43 rescue 8.91µM* and aSyn rescue -23.5%.
`O=C(Nc1cccc(NC(=O)c2cccnc2)c1)c1cccnc1` gave Abeta yeast res inactive, LDHA block 3.2, PTHR1 ag -5.9%[57.5 µM], FUS suppressor inactive, TDP43 rescue -10.9% and aSyn rescue -5.7%.
For COc1ccc(O)c(C(=O)/C=C/c2ccc(C)cc2)c1 the results were LDHA block 16.9.
For Cc1ccc(NC(=O)C2(C)CCN2C(=O)c2ccccc2CCc2ccccc2)cc1C (stereo not given) the results were Abeta yeast res inactive, LDHA block 1.1, PTHR1 ag inactive, FUS suppressor inactive, TDP43 rescue 19.7% and aSyn rescue 14.4%.
Screening CCCC[n+]1c(NCc2cc(Cl)ccc2[O-])[nH]c2ccccc21 returned LDHA block -13.0.
For Cc1cccc(C(=O)Nc2nonc2-c2ccc(Cl)cc2)c1 the results were LDHA block 3.0.
